Laboratory results taken from ChEMBL document CHEMBL3988442, “University of Dundee, Small-Polar-MMV Screening Library” (2021).
Hit rate of the full screen: of about 48,000 compounds, about 13,000 (27%) showed an effect of 50% or more. This is one part of the list.

System: Wolbachia pipientis
Test: Anti-Wolbachia Cell-Based Screen
Type: functional
Design: scale not given: in the data most compounds retested in dose-response had high values
Conditions: 5 µM

Point of comparison: `CCc1ccc(C(=O)N(c2cccnc2)C(C)C)cc1S(C)(=O)=O`, “Percent Effect” value -4.905%. Against it:
- N#CC(NC(=O)CCC1CCC1)c1cnn(-c2ccccc2)c1 (stereo unspecified) — higher, 1.369%
- CNC(=O)Cn1nc(C(C)C)c2cnn(C(C)(C)C)c2c1=O — lower, -6.377%
- CN(C)[C@@H]1CO[C@H](CNC(=O)C2CCCC2)[C@H]1O — lower, -8.236%
- Cc1ccc(C(=O)NCCNC(=O)c2cncnc2C)cc1F — lower, -5.207%
- CCn1nc(C)cc1C(=O)N1C[C@@H]2C[C@@H](c3noc(C)n3)O[C@@H]2C1 — higher, 118.5%
- CCn1nc(C)cc1C(=O)N1C[C@@H]2C[C@@H](C)O[C@@H]2C1.O=C(O)C(F)(F)F — higher, 99.49%
- CCn1nc(C)cc1C(=O)N1C[C@@H]2C[C@@H](c3nc(C)cs3)O[C@@H]2C1 — higher, 100.8%
- CCN1C[C@@H]2[C@@H](OC)CCN(C(=O)c3cc(C)nn3CC)[C@@H]2C1.O=C(O)C(F)(F)F — lower, -7.784%
- Cc1nnc([C@@H]2C[C@H]3CN(C(=O)C4CC4)C[C@H]3O2)[nH]1 — lower, -12.1%
- CCn1nc(C)cc1C(=O)N1CC[C@H](OC)[C@H]2CN(CC3CC3)C[C@H]21.O=C(O)C(F)(F)F — higher, 3.94%
- Cc1csc([C@@H]2C[C@@H]3CCN(C(=O)c4ccnnc4)C[C@H]3O2)n1 — lower, -12.9%
- Cc1csc([C@@H]2C[C@@H]3CCN(C(=O)c4cc(C)on4)C[C@H]3O2)n1 — higher, 1.11%
- CCC(C)(C)C(=O)N1C[C@@H]2C[C@@H](c3nnc(C)[nH]3)O[C@@H]2C1 — higher, 92.76%
- Cc1ccc(C(=O)N2CC[C@H]3O[C@@H](c4noc(C)n4)C[C@H]3C2)o1 — higher, 6.095%
- Cc1nnc([C@@H]2C[C@H]3CN(C(=O)c4c(C)noc4C)C[C@H]3O2)[nH]1.O=C(O)C(F)(F)F — lower, -14.34%
- Cc1nc([C@H]2C[C@H]3CN(C(=O)c4cc(C)c(C)s4)CC[C@@H]3O2)no1 — higher, 1.908%
- O=C(CN1CCS(=O)(=O)CC1)NC1CCCCc2ccccc21 (stereo unspecified) — lower, -11.03%
- CCC(Nc1nnnn1-c1ccccc1)C(=O)NCc1cccs1 (stereo unspecified) — higher, -3.486%
- CN1CCOC[C@H]1c1nc(-c2ccc(F)cc2F)c[nH]1 — higher, 2.014%
- COC1CCCN(CCCc2cn[nH]c2)C1 (stereo unspecified) — lower, -27.42%
- OC1CCN([C@@H]2CCN(c3nc(-c4ccccc4)no3)C[C@H]2O)CC1 — lower, -5.249%
- CCCN1CC2(CCN(C)CC2)CC1C(=O)NCc1cc(C)nn1C (stereo unspecified) — higher, 6.557%
- O=C(NCC(F)(F)F)C1CN(C(=O)c2cnccn2)C1 — lower, -11.97%
- CCn1nc(C)cc1C(=O)N1C[C@@H]2C[C@@H](c3nnc(C)[nH]3)O[C@@H]2C1 — higher, 102%
- Cc1nnc([C@H]2C[C@@H]3CCN(C(=O)C4CCOCC4)C[C@H]3O2)[nH]1 — lower, -13.79%
- Cc1nnc([C@@H]2C[C@H]3CN(C(=O)c4sccc4C)C[C@H]3O2)[nH]1 — higher, -0.8336%
- CCc1nc(N2CCCC(CCCOC)(C(=O)O)C2)ncc1C (stereo unspecified) — lower, -7.437%
- CO[C@H]1CCN(c2ncccn2)[C@H]1Cc1ccccc1 — higher, 1.779%
- CO[C@H]1CCN(Cc2nccs2)C[C@@H]1Cc1ccccc1 — higher, 1.604%
- Cc1cc2c(cc1C)C(NC1CC1)CCCO2 (stereo unspecified) — higher, -4.167%
- CCCc1ccc(C(=O)N2Cc3c(Cn4ccnc4)nn(C)c3C2)cc1.O=CO — lower, -14.37%
- CCNC(=O)CCC(=O)Nc1ccc2nn(C(C)C)cc2c1 — higher, 9.58%
- CC(C)Cn1cnc2ccc(NC(=O)CCCn3cccn3)cc2c1=O — higher, 102.5%
- CC(C)Cn1cncc1CNC(=O)c1cccc(Cn2cccn2)c1 — higher, 0.1096%
- Cn1cnc2ccc(NC(=O)CCCn3cccn3)cc2c1=O — higher, 106.9%
- Cc1ccc(C(=O)NCCCn2cccn2)c(=O)[nH]1 — higher, 22.25%
- CCN(CC)c1ccc(NC(=O)NC(C)Cn2cccn2)cn1 (stereo unspecified) — lower, -15.96%
- CC(C)c1nc(NC(=O)CCCn2cccc2)n(C)n1 — lower, -8.102%
- COCCn1ccc(NC(=O)Nc2ccncc2)n1 — higher, 5.636%
- COCCn1cnc2ccc(NC(=O)CCCn3cccn3)cc2c1=O — higher, 181%
- COCCn1ccc(NC(=O)Nc2ccc(C)cc2)n1 — higher, 3.618%
- CC(C)n1cnc2ccc(NC(=O)CCCn3cccn3)cc2c1=O — higher, 106%
- COC(=O)CC(NC(=O)CCCn1cccn1)c1ccc(Cl)cc1 (stereo unspecified) — lower, -43.24%
- CCc1nnsc1C(=O)NCCCC(CC)(CC)C1OCCO1 — lower, -13.99%
- CC(C)c1nnc2n1CC(CNc1cnc3ccccc3n1)CC2 (stereo unspecified) — higher, -3.73%
- Cc1cc(C)n(C2CN(CC(O)COc3ccc(F)cc3)C2)n1 (stereo unspecified) — higher, 3.815%
- CC(NCCc1nccn1Cc1ccccc1)c1ccsc1 (stereo unspecified) — higher, 1.494%
- O=C(c1ccc[nH]1)N1C[C@H]2CC[C@@H]1CN(c1ncccn1)C2 — lower, -10.43%
- CCOc1ncccc1-c1cc2c(cc1C(N)=O)OCO2 — higher, 2.212%
- COC(=O)CNC(=O)CSCc1nc(O)c2c(C)c(C)sc2n1 — higher, 7.048%
- CNS(=O)(=O)c1cccc(C(C)NCc2nccn2C(C)C)c1 (stereo unspecified) — lower, -13.68%
- CC(C)(C)c1nc(CN2CCC3(CCCO3)CCC2=O)no1 (stereo unspecified) — higher, -4.31%
- O=C(CCc1ccccc1F)NS(=O)(=O)c1ccc2c(c1)OCCCO2 — higher, 3.529%
- Cn1c(CN2CCOC[C@H]2c2nc(C(C)(C)C)co2)nc2ccccc21 — higher, -2.257%
- CO[C@H]1CN(Cc2nc3ccccc3n2C)CC[C@@]12CCCO2 — higher, 137.2%
- Cn1c(CO[C@H]2CN(S(C)(=O)=O)C[C@H]2F)nc2ccccc21 — higher, 0.03029%
- COCCN1C[C@H]2CC[C@@H]1CN(Cc1nc3ccccc3n1C)C2 — higher, 17.95%
- CO[C@H]1CN(Cc2nc3ccccc3n2C)C[C@@]12CCCO2 — higher, 116%
- Cc1cc(NC(=O)NCc2ccc(S(=O)(=O)N3CCCC3)s2)no1 — lower, -7.015%
- CCOc1ccc(S(=O)(=O)NC(=O)c2c(C)noc2C(C)C)cc1 — higher, 3.193%
- CC(=O)Nc1c(C)noc1/C=C\c1ccc(C)c(S(=O)(=O)NC2CC2)c1 — higher, 113.9%
- Cc1ccc(S(=O)(=O)NC2CC2)cc1C — higher, 3.676%
- CC(C)N(CCNC(=O)c1ccc(S(=O)(=O)NC2CC2)cc1)C(C)C — higher, -4.232%
- Cc1noc(C)c1NS(=O)(=O)c1cc(Cl)c(Cl)c(C(=O)O)c1 — higher, -2.046%
- CC(=O)Nc1c(C)noc1/C=C\c1ccc(S(=O)(=O)NC2CC2)cc1 — higher, 127.5%
- CC(=O)Nc1c(C)noc1/C=C\c1ccc(S(=O)(=O)N2CCCC2)cc1 — higher, 101.8%
- CCN(CC1CCCO1)S(=O)(=O)c1cc(NC(C)=O)ccc1C (stereo unspecified) — lower, -4.974%
- Cc1cc(C)c(S(=O)(=O)Nc2c(C)noc2C)cc1C(=O)O — lower, -6.139%
- Cc1noc(C)c1C(=O)N(C)C(C)c1ccc(S(C)(=O)=O)cc1 (stereo unspecified) — lower, -13.22%
- CCC(C)NS(=O)(=O)c1ccc(/C=C\c2onc(C)c2NC(C)=O)cc1 (stereo unspecified) — higher, 102.8%
- COCc1c(C(=O)N2CCCC(C(=O)c3ccccc3)C2)noc1C (stereo unspecified) — higher, 18.29%
- CC(C)c1noc(-c2ccc(N(C)C3CCOCC3)nc2)n1 — higher, 4.725%
- Cn1cc(N2CCCC(NCc3cccc4c3OCCCO4)C2)cn1 (stereo unspecified) — higher, 5.522%
- CC(=O)N1CCN(Cc2csc(-c3cnn(C)c3)n2)CC1 — higher, -2.698%
- CN(CCOc1ccccc1)C(=O)Nc1cccn(C)c1=O — lower, -7.911%
- CCn1nc(C)c(CNCCn2cc(C)cn2)c1C — higher, -3.614%
- CCc1n[nH]c(C2CN(C(=O)c3cscn3)CCO2)n1 (stereo unspecified) — higher, 131.5%
- CCc1n[nH]c(C2CN(C(=O)c3csnn3)CCO2)n1 (stereo unspecified) — higher, 5.505%
- CCc1n[nH]c(C2CN(C(=O)c3cnn(CC)c3)CCO2)n1 (stereo unspecified) — higher, 143.5%
- CCc1n[nH]c(C2CN(C(=O)c3ccc(Cl)cn3)CCO2)n1 (stereo unspecified) — higher, 105.2%
- CCc1n[nH]c(C2CN(C(=O)c3cnc(C)s3)CCO2)n1 (stereo unspecified) — higher, 1.148%
- CCc1n[nH]c(C2CN(C(=O)c3ccsc3)CCO2)n1 (stereo unspecified) — lower, -7.314%
- CCc1n[nH]c(C2CN(C(=O)c3cnc(C)cn3)CCO2)n1 (stereo unspecified) — higher, 99.84%
- CCc1n[nH]c(C2CN(C(=O)c3cnns3)CCO2)n1 (stereo unspecified) — lower, -10.08%
- Cc1ccc2c(c1)CCC21CCN(CCO)CC1 — higher, 9.958%
- Cc1ccc(NC(=O)N(CCO)CCO)c(OCc2ccccc2)c1 — lower, -35.37%
- Nc1nccnc1C(=O)N(Cc1ccccc1O)CC1CCCO1 (stereo unspecified) — lower, -11.08%
- CCn1cncc1CN(Cc1ccc(OC)cc1OC)CC1CCCO1.O=C(O)CC(O)(CC(=O)O)C(=O)O (stereo unspecified) — higher, 91.73%
- COC(=O)CCN(CC1CCCO1)C(=O)Cc1ccc(OC)c(OC)c1 (stereo unspecified) — higher, 2.857%
- COc1ccc(CN(Cc2ccccn2)Cc2cncn2C)cc1.O=C(O)CC(O)(CC(=O)O)C(=O)O — higher, 130.6%
- COc1ccc(CN(Cc2cn(C)nc2C)CC2CCCO2)c(OC)c1 (stereo unspecified) — higher, 138%
- COc1ccc(CN(Cc2cncn2C)CC2CCCO2)c(OC)c1.O=C(O)CC(O)(CC(=O)O)C(=O)O (stereo unspecified) — lower, -9.808%
- Cc1cc(CN(Cc2cccs2)CC2CCCO2)no1 (stereo unspecified) — lower, -7.251%
- COc1ccc(CN(Cc2cnc(N)nc2)CC2CCCO2)c(OC)c1.O=C(O)CC(O)(CC(=O)O)C(=O)O (stereo unspecified) — higher, 113.1%
- COc1ccc(CN(CC2CCCO2)c2nc3c(s2)c(C)nn3C)cc1 (stereo unspecified) — lower, -25.43%
